Records with an inconclusive call do not appear. Entries that show only a call come without a potency. Unmarked numbers belong to inactive results. Activity calls are given as the source filed them. Calls come from the whole dose curve; as a rule, active = well fitted inhibition curve with a large enough effect; inconclusive = small, poorly fitted or top-dose-only effect; inactive = no such curve, though single readings can be large or run the other way.
target: Rap guanine nucleotide exchange factor 4 (Homo sapiens) (UniProt Q8WZA2); test: Confirmatory qHTS for antagonist of cAMP-regulated guanine nucleotide exchange factor 4 (EPAC2) (AID 1645885); details: EPAC2 Rap1B-BODIPY-GDP exchange fluorescence, biochemical; series mostly up to 12.7 µM; note: nearly all actives have a fitted effect of over 25% in size; note: potency is the fitted concentration of half-maximal effect
Sequence (Q8WZA2 whole entry, looked up): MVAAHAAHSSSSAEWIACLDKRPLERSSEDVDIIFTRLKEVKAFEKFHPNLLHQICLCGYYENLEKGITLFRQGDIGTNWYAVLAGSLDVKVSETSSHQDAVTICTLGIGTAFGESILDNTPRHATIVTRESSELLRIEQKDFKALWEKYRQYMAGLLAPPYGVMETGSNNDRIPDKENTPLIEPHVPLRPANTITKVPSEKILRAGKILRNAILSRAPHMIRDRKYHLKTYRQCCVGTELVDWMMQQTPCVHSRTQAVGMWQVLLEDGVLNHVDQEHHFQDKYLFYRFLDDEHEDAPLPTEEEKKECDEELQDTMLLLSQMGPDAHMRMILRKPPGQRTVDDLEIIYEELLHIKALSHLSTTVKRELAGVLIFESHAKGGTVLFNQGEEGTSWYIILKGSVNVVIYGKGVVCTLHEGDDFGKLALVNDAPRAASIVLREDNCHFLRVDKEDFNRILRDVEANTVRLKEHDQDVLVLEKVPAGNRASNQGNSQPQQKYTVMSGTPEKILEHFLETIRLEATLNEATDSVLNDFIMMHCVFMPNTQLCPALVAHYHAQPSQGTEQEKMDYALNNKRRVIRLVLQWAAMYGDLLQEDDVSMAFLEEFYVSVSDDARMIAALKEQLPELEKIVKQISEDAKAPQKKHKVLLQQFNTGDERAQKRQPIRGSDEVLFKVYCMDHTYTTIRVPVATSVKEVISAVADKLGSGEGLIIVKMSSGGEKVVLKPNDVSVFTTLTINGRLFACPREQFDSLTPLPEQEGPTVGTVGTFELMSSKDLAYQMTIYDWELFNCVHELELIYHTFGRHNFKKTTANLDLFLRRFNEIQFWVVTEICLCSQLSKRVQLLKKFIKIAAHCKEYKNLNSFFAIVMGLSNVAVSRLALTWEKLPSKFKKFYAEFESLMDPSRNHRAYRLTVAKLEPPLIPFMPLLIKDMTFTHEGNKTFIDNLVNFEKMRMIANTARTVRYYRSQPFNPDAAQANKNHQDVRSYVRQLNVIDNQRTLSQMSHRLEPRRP

SMILES	Potency
CCOC(=O)C1=C(C)N=c2s/c(=C\c3cccn3C)c(=O)n2C1c1cccc(OC)c1OC (configuration not stated)	inactive
O=c1[nH]c2ccccc2nc1/C=C(\O)c1cccs1	inactive
O=C1/C(=C/C=C/c2ccccc2)Oc2c1ccc(O)c2CN1CCN(CCO)CC1	inactive
Cc1cccc(-n2c(N)c(-c3nc4ccccc4n3C)c3nc4ccccc4nc32)c1	inactive
COC(=O)c1ccc2nc(-c3ccccc3)c(Cc3cccc(F)c3)n2c1	inactive
COc1ccc(-c2ncccc2OC(=O)C23CC4CC(CC(C4)C2)C3)cc1OC	inactive
N=C1SC(c2ccccc2)C(=O)N1c1ncc(Cc2ccccc2Cl)s1 (configuration not stated)	inactive
CCOc1ccccc1Oc1nc(C)nc2c1oc1ccccc12	inactive
Cn1cc(/C=C2\SC(=S)N(NC(=O)c3ccccc3Cl)C2=O)c2ccccc21	inactive
O=C(O)c1ccccc1NS(=O)(=O)c1ccc(NN=Cc2cccc(Cl)c2)c([N+](=O)[O-])c1	inactive
O=S1(=O)NC(c2ccccc2)CC(CC2CCCCC2)O1 (configuration not stated)	inactive
CN(C)c1ccc(C(=O)/C=C/c2ccc(Br)cc2)cc1	inactive
C=CCN1C(=O)c2cccc3c(N4CCCCC4)ccc(c23)C1=O	inactive
O=S(=O)(NCC(c1ccco1)N1CCc2ccccc21)c1ccccc1 (configuration not stated)	inactive
CCOC(=O)C1CCCN(c2c(C(=O)c3ccccc3)cnc3ccc(OC)cc23)C1 (configuration not stated)	inactive
CC(NC(=O)/C(C#N)=C/c1ccc(N2CCOCC2)cc1)c1ccccc1 (configuration not stated)	inactive
Cc1cccc(C(C)C)c1-n1nnnc1-c1ccccc1	3.01 µM (active)
O=C(NN=Cc1c(O)ccc2ccccc12)c1ccncc1	inactive
COc1ccc(C(=O)/C=C/c2ccc(N(C)C)cc2)c(OC)c1	inactive
O=C1c2cccc3c(N4CCCCC4)ccc(c23)C(=O)N1c1ccccc1O	inactive
Nc1c(C(=O)C2CC2)sc2nc(-c3cccs3)cc(C(F)(F)F)c12	75.7 µM (active)
COC(=O)c1cc2oc(C)cc2n1Cc1cc(C)ccc1C	inactive

target: Rap guanine nucleotide exchange factor 3 (Homo sapiens) (UniProt O95398); test: Counterscreen qHTS for antagonist of cAMP-regulated guanine nucleotide exchange factor 3 (EPAC1) (AID 1645888); details: Rap1B-BODIPY-GDP nucleotide exchange, fluorescence; series mostly up to 154 µM;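 note: fluorescence loss as bound BODIPY-GDP is released from Rap1B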
Sequence (O95398 whole entry, looked up): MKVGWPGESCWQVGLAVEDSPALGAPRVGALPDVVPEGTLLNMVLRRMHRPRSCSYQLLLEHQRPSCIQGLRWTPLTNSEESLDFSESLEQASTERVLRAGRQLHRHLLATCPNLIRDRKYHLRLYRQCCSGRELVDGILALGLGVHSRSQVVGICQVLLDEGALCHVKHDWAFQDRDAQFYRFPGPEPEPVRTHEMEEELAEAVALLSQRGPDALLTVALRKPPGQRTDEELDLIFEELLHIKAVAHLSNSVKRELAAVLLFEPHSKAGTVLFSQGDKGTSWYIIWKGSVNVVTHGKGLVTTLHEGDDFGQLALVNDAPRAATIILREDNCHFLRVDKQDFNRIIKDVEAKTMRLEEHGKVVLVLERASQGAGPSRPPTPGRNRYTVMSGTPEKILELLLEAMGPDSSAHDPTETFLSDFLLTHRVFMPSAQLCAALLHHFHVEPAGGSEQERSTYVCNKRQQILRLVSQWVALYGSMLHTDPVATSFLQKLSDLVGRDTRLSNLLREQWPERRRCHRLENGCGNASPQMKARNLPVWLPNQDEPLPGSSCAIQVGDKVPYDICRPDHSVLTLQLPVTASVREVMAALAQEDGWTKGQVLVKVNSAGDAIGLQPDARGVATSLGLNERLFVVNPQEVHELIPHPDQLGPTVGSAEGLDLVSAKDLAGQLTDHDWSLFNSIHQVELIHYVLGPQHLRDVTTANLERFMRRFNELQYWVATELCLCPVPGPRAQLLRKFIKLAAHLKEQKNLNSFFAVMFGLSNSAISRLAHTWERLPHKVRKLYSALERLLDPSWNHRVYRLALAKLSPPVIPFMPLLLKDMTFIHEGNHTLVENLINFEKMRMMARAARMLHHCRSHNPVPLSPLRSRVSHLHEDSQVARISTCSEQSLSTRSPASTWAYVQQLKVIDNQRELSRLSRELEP
How it was run: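 Rap1B–BODIPY-GDP (250 nM) with 50 uM GDP; compounds pin-transferred to 9.74 nM–152 uM final (activator) or from 7.32 nM upwards (inhibitor). Fluorescence Ex/Em 480/540 nm read at 5 and 30 min, then after adding cAMP or buffer, at room temperature.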

SMILES	Potency	activity change, negative = inhibition
COc1ccc(/C(O)=C/c2nc3ccccc3n(-c3ccccc3)c2=O)cc1	inactive	
COc1ccccc1C(=O)NNC(=O)CCCN1C(=O)/C(=C/c2cccs2)SC1=S		10.7% [at 30.8 µM]
CNC(=O)N(C1=NCC(C)(C)S1)c1ccc(F)c(Cl)c1	inactive	
Nc1ccccc1Oc1ccc2ccccc2c1	inactive	
COc1ccc(OC)c(NC(=S)N2c3ccccc3CC2C)c1 (configuration not stated)		-17.1% [at 30.8 µM]
O=C(COc1cccc(OC(F)F)c1)Nc1ccc(SC(F)F)cc1		8.28% [at 30.8 µM]
Cc1ccc(S(=O)(=O)C2(C(=O)Nc3ccc(Br)cc3)CC2)cc1		-6.73% [at 30.8 µM]
Oc1c(C(c2ccccc2)N2CCN(c3ccccc3)CC2)sc2nc(-c3ccco3)nn12 (configuration not stated)	inactive	
COc1ccc(Cl)cc1NC(=O)CN(C)C(C)C(=O)NC(=O)NC1CCCCC1 (configuration not stated)	inactive	
CCOC(=O)/C(C#N)=C/c1ccc(N2CCN(Cc3ccccc3)CC2)cc1		16.8% [at 30.8 µM]
CN1CCS/C1=C\C=C1/SC(=S)N(CC(=O)O)C1=O	inactive	
CC(/C=C/c1ccc(N(C)C)cc1)=N\N=C1\NC(=O)CC(C(=O)Nc2ccccc2)S1 (configuration not stated)		-3.02% [at 30.8 µM]
Cc1ccc2cccc(OC(=O)c3c(F)cccc3Cl)c2n1	inactive	
CCN(CC)c1ccc2cc(C(N)=O)c(=N)oc2c1		-1.22% [at 30.8 µM]
O=C(N/N=C/c1cc(Cl)cc([N+](=O)[O-])c1O)NC12CC3CC(CC(C3)C1)C2	inactive	
COC(=O)CC(NC(=S)NC(=O)c1ccccc1)c1ccc(Br)cc1 (configuration not stated)	inactive	
CN(C)c1ccc(C2C=C(c3ccc(Cl)cc3OC(F)F)Nc3ncnn32)cc1 (configuration not stated)		-14.7% [at 30.8 µM]
Cc1ccc(NC(=O)c2sc3nc(-c4cc5ccccc5oc4=O)[nH]c(=O)c3c2C)c(C)c1	inactive	
CCOC(=O)C1=C(C)N=c2s/c(=C\c3cccn3C)c(=O)n2C1c1cccc(OC)c1OC (configuration not stated)		-4.43% [at 30.8 µM]
O=c1[nH]c2ccccc2nc1/C=C(\O)c1cccs1		-7.08% [at 30.8 µM]

SMILES	Potency	activity change, negative = inhibition
O=C1/C(=C/C=C/c2ccccc2)Oc2c1ccc(O)c2CN1CCN(CCO)CC1		31.1% [at 30.8 µM]
Cc1cccc(-n2c(N)c(-c3nc4ccccc4n3C)c3nc4ccccc4nc32)c1		-16.7% [at 30.8 µM]
COC(=O)c1ccc2nc(-c3ccccc3)c(Cc3cccc(F)c3)n2c1		10% [at 30.8 µM]
COc1ccc(-c2ncccc2OC(=O)C23CC4CC(CC(C4)C2)C3)cc1OC		-6.96% [at 30.8 µM]
N=C1SC(c2ccccc2)C(=O)N1c1ncc(Cc2ccccc2Cl)s1 (configuration not stated)	inactive	
CCOc1ccccc1Oc1nc(C)nc2c1oc1ccccc12	inactive	
Cn1cc(/C=C2\SC(=S)N(NC(=O)c3ccccc3Cl)C2=O)c2ccccc21	inactive	
O=C(O)c1ccccc1NS(=O)(=O)c1ccc(NN=Cc2cccc(Cl)c2)c([N+](=O)[O-])c1	inactive	
O=S1(=O)NC(c2ccccc2)CC(CC2CCCCC2)O1 (configuration not stated)		-0.437% [at 30.8 µM]
CN(C)c1ccc(C(=O)/C=C/c2ccc(Br)cc2)cc1	inactive	
C=CCN1C(=O)c2cccc3c(N4CCCCC4)ccc(c23)C1=O	inactive	
O=S(=O)(NCC(c1ccco1)N1CCc2ccccc21)c1ccccc1 (configuration not stated)		-0.643% [at 30.8 µM]
CCOC(=O)C1CCCN(c2c(C(=O)c3ccccc3)cnc3ccc(OC)cc23)C1 (configuration not stated)		19.5% [at 30.8 µM]
CC(NC(=O)/C(C#N)=C/c1ccc(N2CCOCC2)cc1)c1ccccc1 (configuration not stated)	inactive	
Cc1cccc(C(C)C)c1-n1nnnc1-c1ccccc1		-11.8% [at 30.8 µM]
O=C(NN=Cc1c(O)ccc2ccccc12)c1ccncc1		4.58% [at 30.8 µM]
COc1ccc(C(=O)/C=C/c2ccc(N(C)C)cc2)c(OC)c1	inactive	
O=C1c2cccc3c(N4CCCCC4)ccc(c23)C(=O)N1c1ccccc1O		-4.8% [at 30.8 µM]
Nc1c(C(=O)C2CC2)sc2nc(-c3cccs3)cc(C(F)(F)F)c12	inactive	
COC(=O)c1cc2oc(C)cc2n1Cc1cc(C)ccc1C	inactive	
